# According to PubChem BioAssay (Tox21):
# Results filed as inconclusive are left out. Calls of active or inactive are those of the source. Calls come from the whole dose curve; as a rule, active = well fitted cell-killing curve with a large enough effect in the repeat runs; inconclusive = weak or mixed curves, or effect the other way; inactive = flat fitted curve, though single readings scatter.
# Test: qHTS RealTime-Glo MT Cell Viability Assay in HEK293 cells - 0 hour (AID 1224880); note: top concentration of the series differs between compounds; nearly all actives have a fitted effect of over 45% in size
# Details: RealTime-Glo luminescence; series mostly up to 76.8 µM; activity change, negative = cytotoxicity: at the top concentration
# Source text: U.S. Tox21 Program National Center for Advancing Translational Sciences [NCATS] NIH Chemical Genomics Center [NCGC] U.S. Environmental Protection Agency [EPA] National Institutes of Environmental Health Sciences [NIEHS] National Toxicology Program [NTP] U.S. Food and Drug Administration [FDA] Tox21 Assay Overview: Measure of cell viability is critical in the cell-base assay. Analysis of cell viability is necessary for the characterization of cell responses to cytotoxic drugs and environmental stress. A RealTime-Glo MT Cell Viability Assay to monitor cell viability in real time of continues cell culture during 40 hours of compound treatment was used to screen Tox21 10K library compounds in Hek293 cells. The RealTime-Glo MT Cell Viability Assay is a nonlytic, homogeneous, bioluminescent method to measure cell viability in real time using a simple, plate-based method. The assay involves adding NanoLuc luciferase and a cell-permeant prosubstrate to cells in culture. Viable cells reduce the proprietary prosubstrate to generate a substrate for NanoLuc luciferase. This substrate diffuses from cells into the surrounding culture medium, where it is rapidly used by the NanoLuc Enzyme to produce a luminescent signal. The signal correlates with the number of viable cells, making the assay well suited for cytotoxicity studies.
# Tox21 Assay Protocol Summary: The mixture of Hek293 cell suspension and reagents were dispensed at 600cells/6 ul/well in 1536-well tissue culture treated black solid bottom plates using a Multidrop dispenser. After the assay plates were incubated at a 37 C/5% CO2 incubator for 5 hours, 23 nL of compounds dissolved in DMSO, positive and negative controls was transferred to the assay plate by a pintool work station. The plates were incubated at 37 C for 40 hours. The luminescence intensity were measured at 0h, 8h, 16h, 24h, 32h and 40h time points using ViewLux plate reader during compound treatment.
# % is set by controls: 0 for no effect and ±100 for the full control effect.
row,Structure (SMILES),"activity change, negative = cytotoxicity"
1,CC[C@H]1OC(=O)[C@H](C)[C@@H](O[C@H]2C[C@@](C)(OC)[C@@H](O)[C@H](C)O2)[C@H](C)[C@@H](O[C@@H]2O[C@H](C)C[C@H](N(C)C)[C@H]2O)[C@](C)(O)C[C@@H](C)/C(=N\OCOCCOC)[C@H](C)[C@@H](O)[C@]1(C)O,-2.32% [at 35.3 µM] (inactive)
2,COc1ccc(C(=O)NCc2ccc(OCCN(C)C)cc2)cc1OC,0.672% [at 35.3 µM] (inactive)
3,CCN(CC)CCOc1ccccc1C(=O)CCc1ccccc1,2.34% [at 35.3 µM] (inactive)
4,CC(C)(C)C(O)/C=C/c1ccc2c(c1)OCO2 (stereo not given),-2.04% [at 35.3 µM] (inactive)
5,O=C(O)CO,9.99% (inactive)
6,CCCCCCCC/C=C\CCCCCCCC(=O)OCCO,-26.7% (inactive)
7,O=C(O)c1ccc(O)cc1O,3.56% (inactive)
8,COc1ccc(-c2cc(=S)ss2)cc1,-1.56% [at 35.3 µM] (inactive)
9,CSSc1ccoc1C,-9.06% (inactive)
10,O=c1[nH][nH]c(=O)c2cc([N+](=O)[O-])ccc12,-6.1% (inactive)
11,COc1ccc2nc(S(=O)Cc3ncc(C)c(OC)c3C)[nH]c2c1 (stereo not given),9.87% [at 35.3 µM] (inactive)
12,COC(CC(C)CCCC(C)(C)O)OC (stereo not given),16.1% (inactive)
13,Cc1ccc2c(c1)CCCN2,-0.784% (inactive)
14,CC(=O)C(=O)CC(C)C,10.4% (inactive)
15,CCO[Si](C)(CCCOCC1CO1)OCC (stereo not given),0.104% (inactive)
16,Cc1ccc(Cl)cc1N,8.93% (inactive)
17,Nc1ccc(S(=O)(=O)NCc2ccccc2)cc1,-4.82% [at 35.3 µM] (inactive)
18,CC(C)C1CCC(C(=O)N[C@H](Cc2ccccc2)C(=O)O)CC1 (stereo not given in full),-1.63% [at 35.3 µM] (inactive)
19,O=C(O)c1cc(Cl)cc(Cl)c1O,-6.62% (inactive)
20,CC(C)C(O)C(C)(C)CO (stereo not given),11.3% (inactive)

row,Structure (SMILES),"activity change, negative = cytotoxicity"
1,CC(C)C(=O)OCCOc1ccccc1,14.5% (inactive)
2,CC(C)(O)c1coc(S(=O)(=O)NC(=O)Nc2c3c(cc4c2CCC4)CCC3)c1,-4.66% (inactive)
3,CC1CCC(C(C)CS)CC1S (stereo not given),0% (inactive)
4,COc1cc(NC(C)CCCN)c2ncccc2c1 (stereo not given),11.7% [at 35.3 µM] (inactive)
5,COc1ccc(-n2nc(C(F)F)cc2-c2ccc(S(C)=O)cc2)cc1 (stereo not given),-0.404% (inactive)
6,CCN(CC)CCOC(=O)C(c1ccccc1)c1ccccc1,0.123% [at 35.3 µM] (inactive)
7,O=S(=O)(O)CO,3.86% (inactive)
8,CC12CC3CC(C)(C1)CC(N)(C3)C2,15.2% [at 35.3 µM] (inactive)
9,CCCCCCC(O)CCOC(C)=O (stereo not given),9.62% [at 200 µM] (inactive)
10,CCSC(=O)N(CC)CC,-9.41% (inactive)
11,c1ccc(CNc2ncnc3c2ncn3C2CCCCO2)cc1 (stereo not given),-6.38% (inactive)
12,CC(C)c1ccc(C#N)cc1,1.5% (inactive)
13,CCCOC(=O)c1c(Cl)c(Cl)c(Cl)c(Cl)c1C(=O)OCCC,0.189% (inactive)
14,CC(CN(CCN(CC(C)OCCO)CC(C)OCCO)CC(C)OCCO)OCCO (stereo not given),-5.19% (inactive)
15,C1=CCC2CC=CC2C1 (stereo not given),-0.595% (inactive)
16,CCCCCCCC/C=C/C(=O)O,4.8% [at 35.3 µM] (inactive)
17,CSCC[C@H](NC(=O)[C@H](Cc1c[nH]c2ccccc12)NC(=O)CCNC(=O)OC(C)(C)C)C(=O)N[C@@H](CC(=O)O)C(=O)N[C@@H](Cc1ccccc1)C(N)=O,-0.489% [at 35.3 µM] (inactive)
18,CCCCOC(=O)CCCCC(=O)OCCCC,12.2% (inactive)
19,CCOC(=O)c1c(N)sc2c1CCN(Cc1ccccc1)C2,-14.8% [at 35.3 µM] (inactive)
20,CC(=O)c1ccc[nH]1,-1.86% (inactive)
